Data on 49 molecules can be found in PubChem BioAssay AID588511 (Johns Hopkins Ion Channel Center, 2011).

The campaign covered roughly 310,000 compounds. About 3,600 (1.2%) were called active.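 The calls were made as follows: active = ratio plate-corrected score three or more library SD toward inhibition, starting fluorescence score within five deviations; inactive = the rest.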 Many of the other results were omitted from the sample, so actives are more common in it than they were.

The target of this test is Anoctamin-1 (Mus musculus) (UniProt Q8BHY3). Nature of the test: TMEM16A chloride channel inhibitors, primary screen, cell-based, HTS (AID 588511).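 As to normalized B-score (activity score, 25-100; higher = stronger inhibition): score derived from kinetic fluorescence span divided by baseline fluorescence per well.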 As to conditions: HEK293 TMEM16A/YFP iodide influx fluorescence, ionomycin; at 10 µM.
Sequence of Anoctamin-1 (Mus musculus) (Q8BHY3 whole entry, looked up): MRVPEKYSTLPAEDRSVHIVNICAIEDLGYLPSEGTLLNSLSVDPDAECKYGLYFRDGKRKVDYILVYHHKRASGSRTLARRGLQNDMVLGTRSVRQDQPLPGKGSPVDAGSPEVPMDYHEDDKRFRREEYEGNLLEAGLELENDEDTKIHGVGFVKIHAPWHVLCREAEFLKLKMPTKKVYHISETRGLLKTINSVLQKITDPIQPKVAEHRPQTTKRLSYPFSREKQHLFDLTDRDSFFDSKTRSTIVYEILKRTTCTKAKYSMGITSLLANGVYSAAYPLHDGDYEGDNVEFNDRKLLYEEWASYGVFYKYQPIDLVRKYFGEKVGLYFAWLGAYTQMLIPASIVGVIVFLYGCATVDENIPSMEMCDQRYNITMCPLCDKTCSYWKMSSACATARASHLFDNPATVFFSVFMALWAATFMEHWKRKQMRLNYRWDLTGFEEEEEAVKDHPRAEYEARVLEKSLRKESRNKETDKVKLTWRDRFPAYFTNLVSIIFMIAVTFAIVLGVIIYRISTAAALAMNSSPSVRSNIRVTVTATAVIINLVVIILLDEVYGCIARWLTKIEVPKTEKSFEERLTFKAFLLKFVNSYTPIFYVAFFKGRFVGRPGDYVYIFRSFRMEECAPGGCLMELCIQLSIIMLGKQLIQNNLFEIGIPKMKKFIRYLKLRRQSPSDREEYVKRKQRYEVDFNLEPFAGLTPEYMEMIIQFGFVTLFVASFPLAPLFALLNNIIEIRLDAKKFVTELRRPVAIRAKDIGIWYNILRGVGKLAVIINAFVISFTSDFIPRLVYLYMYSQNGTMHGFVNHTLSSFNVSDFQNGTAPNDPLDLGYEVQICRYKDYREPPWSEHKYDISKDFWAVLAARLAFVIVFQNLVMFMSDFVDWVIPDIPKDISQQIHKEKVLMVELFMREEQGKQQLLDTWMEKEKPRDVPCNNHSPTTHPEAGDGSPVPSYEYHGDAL
`Cn1ccnc1-c1nnn(-c2ccc(F)cc2)n1`: the normalized B-score (activity score, 25-100; higher = stronger inhibition) entry is “inactive”.

Consider `c1ccc(-c2nnc(SCc3nc4ccccc4[nH]3)o2)cc1`, for which the normalized B-score (activity score, 25-100; higher = stronger inhibition) is 25 (active). `COc1ccc(/C=C(\C#N)c2c[nH]c3ccccc23)cc1`: the normalized B-score (activity score, 25-100; higher = stronger inhibition) result is “inactive”.

For the molecule `O=C(COC(=O)[C@H](Cc1ccccc1)NC(=O)c1cccs1)Nc1cc(F)ccc1F`, the normalized B-score (activity score, 25-100; higher = stronger inhibition) result was “inactive”. On to `CC1=NN(c2ccccc2)C(=O)C1C(=O)c1ccc([N+](=O)[O-])cc1` (centres undefined), for which the normalized B-score (activity score, 25-100; higher = stronger inhibition) result was “inactive”.

As for `Nc1ccc(C(=O)OCC(=O)NC2CCS(=O)(=O)C2)cc1[N+](=O)[O-]` (centres undefined), the normalized B-score (activity score, 25-100; higher = stronger inhibition) entry is “inactive”. Then `O=C(CC(O)(C(F)(F)F)C(F)(F)F)Nc1ccc(Cl)c(Cl)c1`, with 100 (active); and `C[C@@H]1C[C@@H]2O[C@H]2/C=C\C=C\C(=O)Cc2c(Cl)c(O)cc(O)c2C(=O)O1`, with “inactive”; and `O=C(c1cc(COc2ccc(F)c(F)c2)on1)N1CCOCC1`, with “inactive”.

Turning to `Cc1csc(=Nc2ccccc2)n1CCO`, the normalized B-score (activity score, 25-100; higher = stronger inhibition) entry was “inactive”. Take `COc1ccc(C(=O)NC2CCCc3c2cnn3-c2cccc(C)c2C)c(OC)n1` (centres undefined): the normalized B-score (activity score, 25-100; higher = stronger inhibition) was 100 (active).

Turning to `O=C(NC(Nc1nc2ccc([N+](=O)[O-])cc2s1)(C(F)(F)F)C(F)(F)F)c1ccccc1`, the normalized B-score (activity score, 25-100; higher = stronger inhibition) is 100 (active).

On to `Cc1ccc(OCc2cc(C(=O)N(C)CCc3ccccc3)no2)cc1C`, for which the normalized B-score (activity score, 25-100; higher = stronger inhibition) entry was “inactive”.

For the molecule `COc1cc(CC(=O)NCc2cccs2)cc(OC)c1OC`, the normalized B-score (activity score, 25-100; higher = stronger inhibition) result is “inactive”. Regarding `CNS(=O)(=O)c1cnccc1N1CCN(c2cccc(C)c2)CC1`, the normalized B-score (activity score, 25-100; higher = stronger inhibition) result was “inactive”. As to `CN(C)/N=C/c1cc(Cl)cc([N+](=O)[O-])c1O`, the normalized B-score (activity score, 25-100; higher = stronger inhibition) entry was “inactive”. Consider `CN(Cc1ccccc1)C(=O)COc1ccccc1`, for which the normalized B-score (activity score, 25-100; higher = stronger inhibition) entry was “inactive”.

With `Cn1c(SCC(=O)N2CCCCC2)nc2c(c1=O)SCC2`, the normalized B-score (activity score, 25-100; higher = stronger inhibition) entry is “inactive”. With `O=C(CNC(=O)c1ccccc1)Oc1ccc([N+](=O)[O-])cc1` the entry was “inactive”; with `CS(=O)(=O)c1sc(C(=O)NC(=S)Nc2ccc(OC(F)(F)F)cc2)c2c1C=CCC2`, “inactive”. Consider `COc1ccc(S(=O)(=O)N2CCCCC2)cc1NC(=O)C1CC(=O)N(c2ccc3c(c2)OCCO3)C1` (centres undefined), for which the normalized B-score (activity score, 25-100; higher = stronger inhibition) result was “inactive”. In the case of `Cc1ccccc1CSc1nnc(CCCCCNC(=O)OC(C)(C)C)o1`, the normalized B-score (activity score, 25-100; higher = stronger inhibition) is 100 (active).

`O=S(=O)(NC1CC2CCC1C2)c1ccc(Cl)cc1` (centres undefined): the normalized B-score (activity score, 25-100; higher = stronger inhibition) entry was “inactive”. Then `CCCCSc1nnc2c(n1)OC=Nc1ccccc1-2`, with “inactive”; and `C=CCNC(=O)C1CC2c3ccccc3C1c1ccccc12` (centres undefined), with “inactive”. `COC(=O)c1ccc(COC(=O)C2CCN(S(=O)(=O)c3c(Cl)cccc3Cl)CC2)o1`: the normalized B-score (activity score, 25-100; higher = stronger inhibition) entry is “inactive”. `Cc1cccc(CSc2nc3c(c(=O)n2C)SCC3)c1`: the normalized B-score (activity score, 25-100; higher = stronger inhibition) is 25 (active).

Consider `CO/N=C/CC(=O)c1ccc(OC)cc1`, for which the normalized B-score (activity score, 25-100; higher = stronger inhibition) entry was “inactive”. `CCC(C)NCCOCCOc1ccc(Br)cc1C` (centres undefined): the normalized B-score (activity score, 25-100; higher = stronger inhibition) entry was “inactive”.

Take `Cn1c(SCc2ccc(F)cc2)nnc1-c1ccncc1`: the normalized B-score (activity score, 25-100; higher = stronger inhibition) entry was “inactive”. With `Cc1csc(=NC(=O)c2ccccc2)n1CCO`, the normalized B-score (activity score, 25-100; higher = stronger inhibition) result was “inactive”. Regarding `Cc1ccc(C)n1-c1ccncc1`, the normalized B-score (activity score, 25-100; higher = stronger inhibition) result was “inactive”. Then `Cc1ccccc1CN1CCNC(=O)C1CC(=O)NCCC1=CCCCC1` (centres undefined), with “inactive”; and `Cc1ccc(CNC(=O)C2CCCN2S(=O)(=O)c2ccc3c(c2)C(C)(C)C(=O)N3C)cc1` (centres undefined), with “inactive”; and `CC(=O)c1c(C)[nH]c(C(=O)COC(=O)c2cccc(S(=O)(=O)N(C)c3ccccc3)c2)c1C`, with 100 (active). On to `Cc1ccc2c(c1)N(CC(=O)N1CCCc3ccccc31)C(=O)C(C)O2` (centres undefined), for which the normalized B-score (activity score, 25-100; higher = stronger inhibition) was 100 (active).

In the case of `CCOC(=O)CCc1c(C)c(C#N)c2[nH]c3ccccc3n2c1=O`, the normalized B-score (activity score, 25-100; higher = stronger inhibition) entry was “inactive”. On to `O=C(N[C@@H](Cc1ccccc1)C(=O)OCc1ccccc1)c1nc[nH]c1C(=O)N[C@@H](Cc1ccccc1)C(=O)OCc1ccccc1`, for which the normalized B-score (activity score, 25-100; higher = stronger inhibition) result was “inactive”. `CCCc1cc(C(=O)N2CCCC(CO)(CCCc3ccccc3)C2)n(C)n1` (centres undefined): the normalized B-score (activity score, 25-100; higher = stronger inhibition) result is “inactive”. With `CC12CCC(C(=O)N(c3cccc(Cl)c3)C1=O)C2(C)C` (centres undefined), the normalized B-score (activity score, 25-100; higher = stronger inhibition) entry is “inactive”. Then `Cc1ccc(-c2c[n+](=O)c3c(n2[O-])CCC3)cc1`, with “inactive”; and `O=C(/C=C/c1ccc(F)cc1)Nc1cccc(S(=O)(=O)Nc2cccc(C(F)(F)F)c2)c1`, with “inactive”. In the case of `CC(C(=O)Nc1ccccc1-c1ccccc1)N1CCOCC1` (centres undefined), the normalized B-score (activity score, 25-100; higher = stronger inhibition) result was “inactive”. On to `CN(Cc1ccccc1)C(=O)CCc1ccccc1`, for which the normalized B-score (activity score, 25-100; higher = stronger inhibition) result is “inactive”. `COc1cccc(CNCCc2c[nH]c3ccccc23)c1OCc1ccccc1F`: the normalized B-score (activity score, 25-100; higher = stronger inhibition) is 100 (active). As for `CC1(C)O[C@@H]2CC3C4C[C@H](F)C5=CC(=O)C=CC5(C)C4C(O)CC3(C)[C@]2(C(=O)CO)O1` (some centres undefined), the normalized B-score (activity score, 25-100; higher = stronger inhibition) entry is “inactive”. In the case of `COc1ccc(CN2CN(C3CCCC3)CSC2=S)cc1`, the normalized B-score (activity score, 25-100; higher = stronger inhibition) result is “inactive”. Turning to `N#Cc1c(-c2ccccc2)nc(SCc2cccc(C(F)(F)F)c2)[nH]c1=O`, the normalized B-score (activity score, 25-100; higher = stronger inhibition) was 100 (active). Then `CCOc1ccc(-c2noc(CCC(=O)NC3CCCC3)n2)cc1OC`, with “inactive”.
